Screens: PubChem, National Center for Advancing Translational Sciences (NCATS)
An excerpt weighted towards active compounds, which were near 13% of everything screened.
HCMV inh: qHTS Assay for inhibitors of the human cytomegalovirus (HCMV) | AID 1259415, 2018 | HFF cells, HCMV-luciferase reporter, 72 h; stronger effect = lower value | activity change, negative = inhibition, % at 57.5 µM | hit rate 4.5% among 410,000; in the data active = activity change below about -60%; inconclusive = no clear call, values can overlap the other calls; inactive = above about -39%
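Steps: HFFs plated, 16 h 37C; compounds added; HCMV-luciferase added to MOI 1 PFU/cell; 72 h 37C; OneGlo reagent, 5 min room temperature; luminescence read, normalized to controls.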
HCV inh: qHTS Assay for Inhibitors of Hepatitis C Virus (HCV) | Huh7.5.1 HCVcc-Cre infection, luciferase reporter, 44 h | Potency, µM (titrated, usually from 41.8 µM), without a hit: at the highest dose activity change, negative = inhibition, hits mostly inhibitors | hit rate 3.4% among 340,000 | AID 651820, 2012; note: potency is the fitted concentration of half-maximal effect
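Infectious HCV cell culture screen: compound-treated cells (1,000/well, pre-plated 4 h) are infected with HCVcc-Cre at roughly 0.5 moi and grown 44 h. Infection is quantified by luciferase signal after 15 min substrate incubation at room temperature.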
Pf growth 96h: Primary qHTS for delayed death inhibitors of the malarial parasite plastid, 96 hour incubation. Potency, µM (highest dose often 28.7 µM), for the others: at the top dose activity change, negative = inhibition, hits mostly inhibitors. hit rate 6.9% among 320,000. P. falciparum luciferase reporter growth, 96 h; note: potency is the fitted concentration of half-maximal effect
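Cell-based qHTS: luciferase-tagged P. falciparum in erythrocytes (2% hematocrit, 0.05% parasitemia final) incubated with compounds for 96 hours, 37 C, 5% CO2; luciferase detection reagent then added and luminescence measured.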
Pf growth 48h: Primary qHTS for delayed death inhibitors of the malarial parasite plastid, 48 hour incubation; P. falciparum luciferase growth in erythrocytes, 48 h; Potency, µM (doses to about 28.7 µM), for inactives: top-dose activity change, negative = inhibition, hits mostly inhibitors; hit rate 5.9% among 310,000; note: potency is the fitted concentration of half-maximal effect
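In quantitative HTS format, infected erythrocytes bearing luciferase-reporter parasites were treated for a single generation at 37 C. Luminescence after adding detection reagent served as the growth measure.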
* = called active by the depositor. Unless noted, calls come from the whole dose curve; as a rule, active = well fitted inhibition curve with a large enough effect; inconclusive = small, poorly fitted or top-dose-only effect, or another doubt; inactive = no such curve, though single readings can be large or run the other way. % is set by controls: 0 for no effect and ±100 for the full control effect.

Results for CCOC(=O)c1[nH]c(C)c(CCC(=O)Nc2ccc(C(C)=O)cc2)c1C ?
HCMV inh: 7.0

Results for CCN1CCN(C(=O)CN(CC)S(=O)(=O)c2ccc(F)cc2)CC1 ?
HCMV inh: 44.8; HCV inh: 20.8%; Pf growth 96h: 3.29µM*; Pf growth 48h: -6.7%

What do the screens show for `Cn1nc(C(=O)Nc2nc(-c3ccccn3)cs2)c2ccccc2c1=O`?
HCMV inh: -30.9; HCV inh: inconclusive; Pf growth 96h: 3.29µM*; Pf growth 48h: 4.15µM*

What do the screens show for `Cc1ccc(S(=O)(=O)N2CCN(C(=O)COc3ccc(Br)cc3)CC2)cc1`?
HCMV inh: -24.2; HCV inh: 3.0%; Pf growth 96h: inconclusive; Pf growth 48h: 13.1µM*

How did CCCNC(=O)N1CC2(CN(C(C)=O)C2)c2c(n(C)c3cc(OC)ccc23)[C@H]1CO do in these assays?
HCMV inh: 3.1

What do the screens show for `COC1OC2COC(c3ccccc3)OC2C(O)C1NC(C)=O` (configuration not stated)?
HCMV inh: 9.2; HCV inh: -0.4%

What do the screens show for `CCc1cccc2c(C(=O)C(NC(C)CC)c3ccccc3)c[nH]c12` (configuration not stated)?
HCMV inh: -21.6; HCV inh: 11.2µM*; Pf growth 96h: inconclusive; Pf growth 48h: inconclusive

What do the screens show for `COC(=O)[C@]12C[C@H](CC(=O)NCC3CCCCC3)C(=O)N(CCC3=CCCCC3)C1=C[C@H](C(C)(C)C)O[C@@H]2C`?
HCMV inh: 1.4

Results for Cc1ccc(C2=NN(C(=S)Nc3ccccc3)C(c3ccco3)C2)cc1 (configuration not stated) ?
HCMV inh: 132.1; HCV inh: 10.0%; Pf growth 96h: 9.28µM*; Pf growth 48h: 45.3%

Results for CC(=O)c1ccc(NC(=O)c2cnn3ccccc23)cc1 ?
HCMV inh: inconclusive; HCV inh: inconclusive; Pf growth 96h: 10.4µM*

How did CC(C)c1ccc(NC(=O)CN(C)S(=O)(=O)c2ccc3c(c2)n(C)c(=O)c(=O)n3C)cc1 do in these assays?
HCMV inh: -11.9

Results for COC(=O)c1ccccc1NC(=O)c1sc2nc(C)cc(C)c2c1NC(=O)c1ccccc1OC ?
HCMV inh: 6.1

How did CCOC(=O)c1c(S(=O)(=O)NCC(=O)N(C)c2ccc(C)cc2)c(C)n(C)c1C do in these assays?
HCMV inh: -9.7

Results for Cc1ccc(C)c(N2CCN(C(=O)CCS(=O)(=O)c3ccc4c(c3)CC(=O)N4C)CC2)c1 ?
HCMV inh: -18.6

Results for CCCCCCSc1cccc(-c2nc3ccc(C)cn3c2NCc2ccccc2)c1 ?
HCMV inh: 27.8; HCV inh: 2.5%; Pf growth 96h: 11.7µM*; Pf growth 48h: inconclusive

Results for O=S(=O)(c1ccc(Cl)cc1)c1nnn2c1nc(NC1CCCCC1)c1sccc12 ?
HCMV inh: -25.7

What do the screens show for `CC1Nc2ncnc(N3CCOCC3)c2N(Cc2ccccc2)C1=O` (configuration not stated)?
HCMV inh: -11.8; HCV inh: 4.7%; Pf growth 96h: inconclusive; Pf growth 48h: inconclusive

How did Cc1ccc(OCCNC(=O)c2cccc(Oc3ccc(C(F)(F)F)cc3[N+](=O)[O-])c2)cc1 do in these assays?
HCMV inh: -79.9*; HCV inh: inconclusive; Pf growth 96h: inconclusive; Pf growth 48h: 4.8%

How did CCC1(C)N([O-])C(C)=C(c2ccccc2)[N+]1=O (configuration not stated) do in these assays?
HCMV inh: -12.1; HCV inh: 12.6%; Pf growth 96h: 0.0928µM*

What do the screens show for `NC(=O)C1CCN(C(=O)c2ccc3nc(-c4ccccc4)c(-c4ccccc4)nc3c2)CC1`?
HCMV inh: 19.0; HCV inh: -18.7%; Pf growth 96h: inconclusive; Pf growth 48h: 10.4µM*

Results for COc1ccc(C)cc1-n1c(SCC(=O)Nc2cc(C)on2)nc2sc(C)c(C)c2c1=O ?
HCMV inh: inconclusive; HCV inh: inconclusive; Pf growth 96h: 33.3%; Pf growth 48h: 9.28µM*

How did CCN(CC)C(=O)COc1ccc(/C=C(\C#N)S(=O)(=O)c2ccccc2)cc1OC do in these assays?
HCMV inh: -9.8; HCV inh: -7.4%; Pf growth 96h: 9.28µM*; Pf growth 48h: 0.7%

How did COc1ccc(NC(=O)C2(C)Cc3c(-c4ccc5c(c4)OCO5)ccnc3O2)cc1 (configuration not stated) do in these assays?
HCMV inh: -61.5*
